Test results: PubChem BioAssay
Unmarked numbers belong to inactive results. The list shows a part of the results. Activity calls are given as the source filed them.

Key:
[1] = biological target: Potassium voltage-gated channel subfamily KQT member 2 (Rattus norvegicus) (UniProt O88943); test: W236L mutant KCNQ2 current enhancers – cell-based, rat KCNQ2 W236L, CHO, automated patch clamp, mechanism study for KCNQ2 potentiator project (AID 2558); details: at 25 µM
[2] = biological target: Short transient receptor potential channel 4 (Mus musculus) (UniProt Q9QUQ5); test: DAMGO-gated TRPC4 membrane potential modulation – cell-based, second specificity screen, HEK293 TRPC4/mu-opioid, selectivity assay for TRPC6 inhibitor project, confirmation (AID 2776;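 active = compounds whose fluorescence signal differed from control wells by over 3 SD, either direction, in both duplicate plates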); details: HEK293 TRPC4/MOR, membrane potential dye fluorescence, at 10 µM, channel activated by saturating DAMGO dose; active compounds read high
Short transient receptor potential channel 4 (Mus musculus), sequence (Q9QUQ5 whole entry, looked up): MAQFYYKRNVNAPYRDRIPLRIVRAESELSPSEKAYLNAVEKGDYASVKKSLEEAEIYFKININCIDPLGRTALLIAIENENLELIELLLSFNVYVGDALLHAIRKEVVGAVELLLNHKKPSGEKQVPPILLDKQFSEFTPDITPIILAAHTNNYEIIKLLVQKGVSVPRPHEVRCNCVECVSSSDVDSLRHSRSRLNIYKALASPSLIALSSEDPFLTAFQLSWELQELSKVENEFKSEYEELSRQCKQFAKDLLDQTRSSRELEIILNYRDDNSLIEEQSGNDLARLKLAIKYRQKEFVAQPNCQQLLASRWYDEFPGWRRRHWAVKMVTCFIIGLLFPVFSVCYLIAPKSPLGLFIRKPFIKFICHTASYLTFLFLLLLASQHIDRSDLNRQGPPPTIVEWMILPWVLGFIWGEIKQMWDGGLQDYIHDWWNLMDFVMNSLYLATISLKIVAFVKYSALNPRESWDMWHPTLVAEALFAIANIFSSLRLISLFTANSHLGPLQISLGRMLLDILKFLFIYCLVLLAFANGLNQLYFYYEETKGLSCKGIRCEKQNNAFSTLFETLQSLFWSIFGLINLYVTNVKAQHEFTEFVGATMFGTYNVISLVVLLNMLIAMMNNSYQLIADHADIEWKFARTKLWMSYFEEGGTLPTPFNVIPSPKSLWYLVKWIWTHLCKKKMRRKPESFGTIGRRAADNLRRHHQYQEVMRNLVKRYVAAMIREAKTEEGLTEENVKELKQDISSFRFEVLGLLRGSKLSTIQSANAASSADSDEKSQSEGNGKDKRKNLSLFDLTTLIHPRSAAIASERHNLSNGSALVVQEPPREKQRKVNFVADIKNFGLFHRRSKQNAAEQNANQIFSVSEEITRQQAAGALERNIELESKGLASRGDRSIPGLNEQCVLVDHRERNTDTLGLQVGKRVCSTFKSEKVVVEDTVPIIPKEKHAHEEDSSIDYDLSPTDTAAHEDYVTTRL

[3] = system: transient receptor potential cation channel C4 (TRPC4), mouse; test: membrane potential change in TRPC4 cells – cell-based, HEK293 TRPC4/mu-opioid, membrane potential dye, selectivity assay for TRPC6 inhibitor project, confirmation (AID 2777;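 active = rise or fall in signal beyond 3 SD of buffer-only wells in both replicate plates, either sign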;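 also: integrated kinetic ratio of fluorescence range over baseline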); details: membrane potential fluorescence, at 10 µM
[4] = parental HEK293 depolarization signal interference – cell-based, second counter screen, counter-screen for TRPC6 inhibitor project, confirmation (AID 2779;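 active = membrane potential signal moving either way by over 3 SD of the maximum-effect control, in both duplicate plates, meaning non-specific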); details: parental HEK293 membrane potential dye fluorescence; at 10 µM; maximal acetylcholine challenge after compound addition
[5] = nonspecific voltage dye signal in HEK293 – cell-based, parental HEK293, counter-screen for TRPC6 inhibitor project, confirmation (AID 2780;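 active = membrane potential signal shifting up or down by more than 3 SD of buffer-only wells, on both duplicate plates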;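 as to membrane potential signal change: plate controls were buffer EC0 wells for no effect and acetylcholine ECmax wells for full effect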); details: parental HEK293 membrane potential dye fluorescence; at 10 µM
[6] = biological target: Short transient receptor potential channel 6 (Mus musculus) (UniProt Q61143); test: blockers of TRPC6 cation channel activity – HEK293 cells, membrane potential dye, duplicate, confirmation (AID 488960;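 active = fluorescence ratio falls more than 5 SD below the full-stimulation control mean, in both duplicate runs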;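 as to inhibition: integrated fluorescence ratio of peak minus minimum over baseline after agonist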); details: ACh-evoked depolarization, at 10 µM; active compounds read high
Short transient receptor potential channel 6 (Mus musculus), sequence (Q61143 whole entry, looked up): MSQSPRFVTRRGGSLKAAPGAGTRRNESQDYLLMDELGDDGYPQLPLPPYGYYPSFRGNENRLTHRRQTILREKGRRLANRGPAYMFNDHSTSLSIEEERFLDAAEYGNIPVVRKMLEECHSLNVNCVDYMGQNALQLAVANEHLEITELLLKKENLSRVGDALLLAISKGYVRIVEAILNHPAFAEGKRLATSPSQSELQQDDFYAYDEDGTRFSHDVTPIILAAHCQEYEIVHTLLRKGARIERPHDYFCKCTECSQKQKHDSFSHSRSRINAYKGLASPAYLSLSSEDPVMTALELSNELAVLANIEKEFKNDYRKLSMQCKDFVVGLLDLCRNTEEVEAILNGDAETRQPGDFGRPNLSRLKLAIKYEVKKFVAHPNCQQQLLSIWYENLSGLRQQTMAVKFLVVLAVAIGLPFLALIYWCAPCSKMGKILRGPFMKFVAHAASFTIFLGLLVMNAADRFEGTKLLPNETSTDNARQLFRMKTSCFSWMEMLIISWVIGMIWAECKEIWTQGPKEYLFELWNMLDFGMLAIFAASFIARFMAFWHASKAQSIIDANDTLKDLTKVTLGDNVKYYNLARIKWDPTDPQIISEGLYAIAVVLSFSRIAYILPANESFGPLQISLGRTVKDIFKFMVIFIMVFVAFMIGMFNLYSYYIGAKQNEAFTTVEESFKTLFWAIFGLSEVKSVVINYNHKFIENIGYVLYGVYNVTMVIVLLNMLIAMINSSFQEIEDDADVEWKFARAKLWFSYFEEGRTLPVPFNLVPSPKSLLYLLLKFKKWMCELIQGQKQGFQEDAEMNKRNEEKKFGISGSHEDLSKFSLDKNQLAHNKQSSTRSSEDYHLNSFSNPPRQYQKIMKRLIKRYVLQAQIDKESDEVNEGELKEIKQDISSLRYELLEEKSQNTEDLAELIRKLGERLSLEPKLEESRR

[7] = biological target: Short transient receptor potential channel 6 (Mus musculus) (UniProt Q61143); test: mouse TRPC6 channel activators, confirmation, HEK293 cells, membrane potential dye, duplicate (AID 488961;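 active = ratio signal rise beyond 5 SD above unstimulated control wells' mean, seen in both duplicate runs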); details: HEK293-TRPC6 membrane potential dye fluorescence, FDSS, at 10 µM; active compounds read high
[8] = nonspecific flux increase, KCNQ1-free cells – parental CHO cells, counter-screen for KCNQ1 potentiator project (AID 493006;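 active = duplicate-averaged activation above buffer control mean plus 5 SD of those controls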;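 also: fluorescence ratio of max minus min over baseline after K+ and Tl+ depolarization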); details: parental CHO-K1 cells, FluxOR thallium flux, at 10 µM; active compounds read high
[9] = biological target: Potassium voltage-gated channel subfamily KQT member 1 (Homo sapiens) (UniProt P51787); test: enhancement of KCNQ1 channel thallium flux – FluxOR thallium flux, CHO cells, duplicates, confirmation (AID 493007;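 active = potentiation averaged over duplicate wells exceeding buffer-only control mean by more than 3 SD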;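 also: 0% = buffer-only wells and 100% = R-L3 activator control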); details: KCNQ1 cell line, FluxOR thallium flux fluorescence, at 10 µM; active compounds read high, % of reference activator effect, buffer zero
Potassium voltage-gated channel subfamily KQT member 1 (Homo sapiens), sequence (P51787 whole entry, looked up): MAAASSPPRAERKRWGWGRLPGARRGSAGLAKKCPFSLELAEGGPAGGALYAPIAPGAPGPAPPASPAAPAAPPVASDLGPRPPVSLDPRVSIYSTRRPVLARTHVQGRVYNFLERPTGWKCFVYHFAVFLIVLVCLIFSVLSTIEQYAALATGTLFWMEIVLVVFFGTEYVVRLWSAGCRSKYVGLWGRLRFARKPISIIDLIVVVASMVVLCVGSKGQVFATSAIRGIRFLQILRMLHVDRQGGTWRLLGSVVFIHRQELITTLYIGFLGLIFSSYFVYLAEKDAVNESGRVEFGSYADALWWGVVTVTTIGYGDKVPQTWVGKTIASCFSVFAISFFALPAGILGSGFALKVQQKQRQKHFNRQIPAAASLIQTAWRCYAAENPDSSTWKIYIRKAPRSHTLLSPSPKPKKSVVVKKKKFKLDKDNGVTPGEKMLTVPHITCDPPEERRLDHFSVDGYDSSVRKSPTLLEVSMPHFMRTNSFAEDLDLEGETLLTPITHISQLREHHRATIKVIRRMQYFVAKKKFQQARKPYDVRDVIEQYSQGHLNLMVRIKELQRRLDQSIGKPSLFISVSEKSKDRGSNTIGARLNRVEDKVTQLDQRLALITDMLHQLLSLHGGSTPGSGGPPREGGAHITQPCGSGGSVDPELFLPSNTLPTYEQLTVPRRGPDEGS

[10] = biological target: Potassium voltage-gated channel subfamily KQT member 2 (Rattus norvegicus) (UniProt O88943); test: KCNQ2 thallium flux enhancement – KCNQ2-CHO-K1 cells, selectivity assay for KCNQ1 potentiator project (AID 493009;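 active = mean duplicate potentiation above the buffer control mean plus 5 SD of buffer wells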;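 also: assay conditions were tuned for KCNQ1 rather than KCNQ2 modulators; signal is max minus min fluorescence divided by baseline after thallium stimulus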); details: FluxOR thallium flux fluorescence, at 10 µM; active compounds read high, scaled: buffer 0, activator control 100
[11] = biological target: Potassium voltage-gated channel subfamily KQT member 1 (Homo sapiens) (UniProt P51787); test: KCNQ1 activators by electrophysiology – IonWorks patch clamp, KCNQ1-CHO cells, orthogonal assay for KCNQ1 potentiator project, confirmation (AID 493184;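 active = current rise at least 3 SD above the untreated control mean in each of two repeat wells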); details: automated patch clamp current, at 10 µM; active compounds read high
[12] = biological target: Inward rectifier potassium channel 2 (Mus musculus) (UniProt P35561); test: PubChem AID 2345; details: HEK293 Kir2.1, FluxOR thallium flux fluorescence; at 10 µM; active compounds read high;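 also: 0% = vehicle mean plus 3 SD and 100% = vehicle minus no-stimulus blank window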
Inward rectifier potassium channel 2 (Mus musculus), sequence (P35561 whole entry, looked up): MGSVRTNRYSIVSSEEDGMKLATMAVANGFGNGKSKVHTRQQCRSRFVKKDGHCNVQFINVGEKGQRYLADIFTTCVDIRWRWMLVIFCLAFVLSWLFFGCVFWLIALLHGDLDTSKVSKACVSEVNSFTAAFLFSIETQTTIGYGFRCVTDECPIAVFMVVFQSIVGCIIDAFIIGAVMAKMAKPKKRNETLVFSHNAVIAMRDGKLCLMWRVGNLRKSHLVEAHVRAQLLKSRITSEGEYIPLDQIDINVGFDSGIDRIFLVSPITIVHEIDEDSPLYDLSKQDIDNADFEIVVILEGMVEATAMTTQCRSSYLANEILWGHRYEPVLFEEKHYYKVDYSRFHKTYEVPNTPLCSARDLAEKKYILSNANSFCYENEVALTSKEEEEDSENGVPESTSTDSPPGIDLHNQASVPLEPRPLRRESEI

Cc1cc(C(=O)OCC(=O)Nc2ccc(F)c(F)c2)c(C)o1
outcome [1]: inactive

CCCCOc1ccc(CSC(=N)N)cc1[N+](=O)[O-]
inhibition [2]: 77.5% (active) | outcome [3]: inactive | outcome [4]: inactive | membrane potential signal change [5]: -186% (active) | outcome [6]: inactive | outcome [7]: inactive

CC(Nc1nc(N2CCCC2)nc2ccccc12)c1ccccc1 (stereo not given)
outcome [2]: inactive | outcome [3]: inactive | outcome [4]: inactive | outcome [5]: inactive | outcome [6]: inactive | outcome [7]: inactive

Fc1cc(F)c2nc(Nc3nc4c(F)cccc4s3)sc2c1
outcome [1]: inactive | activation [8]: 330% (active) | potentiation [9]: 196% (active) | potentiation [10]: 422% (active) | outcome [11]: inactive

O=c1c2cc(Br)ccc2nc(-c2cccc(Cl)c2)n1O
outcome [1]: inactive | activation [8]: 803% (active) | potentiation [9]: 257% (active) | potentiation [10]: 703% (active) | outcome [11]: inactive

COc1ccc(NC(=O)CCCC2CCCCC2)c(OC)c1
outcome [1]: inactive

Oc1c(Cl)cc(Cl)c(Cl)c1Cc1c(O)c(Cl)cc(Cl)c1Cl
activity over 3SD threshold [12]: -73.8% | outcome [1]: inactive | inhibition [2]: 29.5% (active) | activity change, negative = inhibition [3]: 4.36% (active) | signal change vs control [4]: -19% (active) | membrane potential signal change [5]: 2.04% (active) | inhibition [6]: 96.7% (active) | outcome [7]: inactive | activation [8]: 414% (active) | potentiation [9]: 81.5% (active) | potentiation [10]: 480% (active) | outcome [11]: inactive

CC(=O)NNC(=O)c1csc(Cc2c(Cl)sc3ccc(Cl)cc23)n1
activity over 3SD threshold [12]: -69.1% | current increase over 3SD of negative controls (%), active compounds read high [1]: 1.62% (active)

CC(C)(C)C1CCC(C(=O)NCC(c2cccs2)N2CCOCC2)CC1 (stereo not given)
activity over 3SD threshold [12]: -57.7% | outcome [1]: inactive
